# Source: PubChem BioAssay (National Center for Advancing Translational Sciences (NCATS))
# ATXN2 expr inh = ATXN2 expression inhibition; Potency, µM (highest dose often 57 µM), for the others: at the highest dose activity change, negative = inhibition, usual class: inhibitors; hit rate 0.72% among 360,000; HEK-293 ATXN2-luciferase reporter, luminescence, 24 h; further: on the % scale 0 is the no-effect control and ±100 the full control effect; nearly all actives have a fitted effect of over 55% in size
#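 ATXN2-luciferase reporter cells (luciferase flanked by upstream and downstream ATXN2 gene portions) were treated 24 h at 37 °C with compounds at up to 57 uM. SteadyGlo luminescence gave expression; GF-AFC fluorescence gave viability.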
# TDP1 cell noCPT = qHTS for Inhibitors of human tyrosyl-DNA phosphodiesterase 1 (TDP1): qHTS in cells in absence of CPT; DT40 Tdp1-/- hTDP1 cells, no CPT, ATP luminescence, 48 h; Potency, µM (titrated, usually from 46.2 µM), inactives show top-dose activity change, negative = growth inhibition, most hits filed as inhibitors; hit rate 15% among 420,000; AID 686978, 2013; further: on the % scale 0 is the no-effect control and ±100 the full control effect; nearly all actives have a fitted effect of over 55% in size
#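 Compound effects on proliferation are scored in DT40 Tdp1-/-;hTDP1 cells in the absence of CPT. ATP levels (CellTiter-Glo luminescence) are recorded after a ≥48 hr, 37 °C incubation.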
# DT40 TDP1 CPT = DT40-hTDP1 cell growth loss with CPT; Potency, µM (top dose mostly 46.2 µM), inactives show top-dose activity change, negative = growth inhibition, hits mostly inhibitors; chicken DT40 Tdp1-/-;hTDP1 cells + 20 nM CPT, ATP luminescence, 48 h; hit rate 12% among 420,000; further: on the % scale 0 is the no-effect control and ±100 the full control effect; nearly all actives have a fitted effect of over 55% in size
#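 Chicken DT40 Tdp1-/- cells stably complemented with human TDP1 were seeded at 400 cells/well in medium containing 20 nM camptothecin, exposed to pin-transferred compounds, and grown at 37 °C for at least 48 hr. Viability was read as ATP luminescence.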
# TGFb inhibitor = blocks TGF-b signaling. hit rate 1.2% among 410,000. AID 588855. Potency, µM (highest dose often 46.1 µM), inactives show at the highest dose activity, negative = inhibition, hits mostly inhibitors. HepG2 CAGA-GFP TGF-b/SMAD3 reporter, GFP fluorescence, 18 h; TGF-beta stimulated, 500 pg/mL final; further: on the % scale 0 is the no-effect control and ±100 the full control effect; nearly all actives have a fitted effect of over 65% in size
#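 Cell-based qHTS in HEPG2 carrying a CAGA-GFP Smad reporter; compounds added before 500 pg/mL final TGF-beta, 18 h incubation at 37 degrees C, GFP fluorescence quantified per cell by imaging cytometry.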
# HepG2 tox = counter-screen for TGF-b inhibitors: cytotoxicity in HepG2 cells; hit rate 0.76% among 410,000; Potency, µM (highest dose often 46.1 µM), inactives show top-dose activity change, negative = cytotoxicity, most hits filed as cytotoxic; AID 588856; HepG2 CAGA-GFP viability, ATP luminescence, 18 h
#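 HepG2 CAGA-GFP cells (1000/well, DMEM with 1% FBS) received compound, then TGF-beta at 500 pg/mL final, and were incubated 18 hours at 37 degrees C. Viability was read by CellTiter-Glo luminescence. Media-only wells were set as complete cell-killing and DMSO as no toxicity.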
# ATXN viability = cell viability loss in ATXN counter-screen. hit rate 0.49% among 400,000. S2 cells (HEK-293 line with an ATXN2-luciferase reporter) viability, CellTiter-Fluor protease fluorescence, 24 h. Potency, µM (top dose mostly 56.7 µM), hits mostly cytotoxic; further: nearly all actives have a fitted effect of over 40% in size
# An asterisk follows results filed as active; i = inactive; ? = inconclusive; . = not tested or not shown; [ ] = dose if it differs, or a comment. Only some compounds are listed: those with a hit (about 17% of all), similar ones and a draw of the others. The call rests on the fitted dose curve; in most records, active means well fitted curve in the direction sought with a large enough effect; inconclusive means small, poorly fitted or top-dose-only effect, or another doubt; inactive means no such curve, though single readings can be large; an effect the other way counts as inactive or inconclusive. Potency means the concentration at half of the fitted maximal effect.
SMILES,ATXN2 expr inh,TDP1 cell noCPT,DT40 TDP1 CPT,TGFb inhibitor,HepG2 tox,ATXN viability
CC(=O)c1ccccc1NC(=O)COC(=O)c1c(C)nn(-c2ccccc2)c1C,-7%,15µM*,?,-2%,-36%,i
CCCC(=O)c1ccc(N2CCN(C(=O)c3ccccc3)CC2)c(F)c1,-18%,?,?,?,-37%,i
O=C(/C=C/c1ccco1)NC(=S)Nc1cccc(-c2nc3ccccc3o2)c1,16%,3.3µM*,4.6µM*,?,0%,i
N#C/C(=C\c1ccc(OC(=O)c2ccc(Br)s2)cc1)c1nc2ccccc2[nH]1,46%,?,?,16%,18%,i
CCOc1cc(/C=C2\C(=O)N(Cc3ccc(C)cc3)C(C)=C2C(=O)OC)ccc1O,-6%,?,?,?,-2%,i
O=C(Nc1nc2ccccc2s1)C1CCCO1 (stereo not given),22%,-7%,-11%,-19%,-15%,i
CCCOc1ccc(C2C(=O)N(C3CCCCCC3)CC(=O)N2Cc2ccc(OC)cc2)cc1OC (stereo not given),.,23µM*,?,1%,-14%,.
O=C1C(C2=NC(C(=O)O)C3C(=O)N(c4ccccc4)C(=O)C23)=C(O)c2ccccc21 (stereo not given),-6%,-6%,-3%,0%,4%,i
Cn1c(=O)c2c(nc(NCc3ccc4c(c3)OCO4)n2Cc2ccc(F)cc2)n(C)c1=O,.,6.5µM*,9.2µM*,?,-21%,.
O=C(Nc1cccc(Cl)c1Cl)c1snnc1-c1ccccc1,7%,?,-21%,-2%,0%,i
O=C1[C@H]2[C@@H](c3ccccc3)N[C@]3(CCCN(Cc4ccco4)C3=O)[C@H]2C(=O)N1Cc1ccccc1,-8%,?,?,-3%,-5%,i
C[C@@H]1CN([C@H](C)CO)C(=O)c2c(c3ccccc3n2C)-c2ccccc2CO[C@H]1CN(C)C(=O)NC1CCCCC1,-20%,26µM*,18µM*,-18%,-26%,i
N#Cc1c(NC(=O)CS(=O)(=O)c2ccc(Cl)cc2)sc2c1CCCCC2,.,?,?,0%,-30%,.
O=C(NC(=S)NCc1cccnc1)c1ccc([N+](=O)[O-])cc1,.,-10%,-26%,-26%,-19%,i
COc1cccc(-c2nnn(CC(=O)N3CCCCC3)n2)c1,26%,-7%,21%,-9%,0%,i
COC(=O)c1ccc(CNC(=O)c2ccc(S(=O)(=O)N3CCCC(C)C3)cc2)cc1 (stereo not given),-17%,-20%,?,?,-10%,?
CCOC(=O)Cc1csc(SCC(=O)NC2CCCC2)n1,-4%,-9%,-6%,-1%,-1%,i
O=C1CCC(C(=O)NC2(C(=O)NC3CCCCC3)CCCCC2)N1 (stereo not given),-2%,1%,-1%,-15%,0%,i
COc1ccc2cc(C#N)c(SCC(=O)Nc3nonc3C)nc2c1,16%,?,-12%,10%,4%,i
COc1ccc(CN2C(=O)NC3(CCCCCC3)C2=O)cc1F,-1%,15µM*,16µM*,-6%,18%,i
O=C1C[C@H]2C=CCc3cccc(c32)CN1Cc1ccc(F)cc1,.,13µM*,?,?,-28%,.
Cn1ncc(Cl)c1C(=O)NCc1cc(C(C)(C)C)n[nH]1,-8%,18µM*,?,-33%,-32%,i
O=S(=O)(NCC(c1ccccc1)N1CCc2ccccc21)c1ccc(Cl)cc1 (stereo not given),?,?,?,?,-70%,?
Cc1nc(-c2cccc(S(=O)(=O)N3CC(C)CC(C)C3)c2)cs1 (stereo not given),-9%,13µM*,?,?,1%,i
COc1ccc(N(CC(=O)NC(C)(C)C)C(=O)CCC(=O)Nc2nccs2)cc1,-3%,-1%,-2%,13%,1%,i
SMILES,ATXN2 expr inh,TDP1 cell noCPT,DT40 TDP1 CPT,TGFb inhibitor,HepG2 tox,ATXN viability
CCc1cc2c(N3CCN(C(=O)c4ccco4)CC3)ncnc2s1,2%,?,?,7%,3%,i
O=C(NCc1ccco1)C(c1ccc(F)cc1)N(CC1CCCO1)C(=O)Cn1nnc2ccccc21 (stereo not given),-15%,-25%,-1%,10%,14%,i
Cc1ccc2c(c1)N(C(=O)CCC(=O)NCCCN1CCN(C)CC1)CC(C)O2 (stereo not given),-11%,12%,5%,0%,0%,i
COc1ccc(C(=O)CC(C(=O)O)c2ccc(OC)c(OC)c2)cc1OC (stereo not given),.,-7%,1%,-6%,-17%,i
CC(NC(=O)c1cccs1)C(c1cccs1)N1CCN(c2ccccc2)CC1 (stereo not given),-8%,-17%,-24%,-4%,-12%,i
Cc1ccc(Cn2c(C(=O)O)c(CNCc3ccccc3Cl)c3ccc(C)cc32)cc1,8%,?,23µM*,?,-6%,?
COc1ccc(CN2CCN(C(C)=O)CC2)cc1OC1CCN(C(=O)c2ccc3ccccc3n2)CC1,.,-7%,1%[9.04 µM],.,.,i
COCCNc1nc2sc3c(c2c(=O)n1Cc1ccco1)CCCCC3,21%,16µM*,13µM*,-6%,-24%,i
O=C(Nc1ccc(CN2CCOCC2)cc1)c1ccc(-c2cccc([N+](=O)[O-])c2)o1,.,16µM*,21µM*,-41%,-41%,?
O=C1CSC(=S)N1/N=C/c1ccc(O)c(O)c1O,-22%,?,26µM*,?,-2%,i
COc1cccc(-c2cccc(-c3nc(C(=O)NCCCN4CCOCC4)cc4c3[C@H](CCO)N(S(=O)C(C)(C)C)C4)c2)c1 (stereo not given in full),-9%,18µM*,?,5%,-15%,i
O=C(Nc1ncc(Cc2cccc(C(F)(F)F)c2)s1)c1ccc(-c2cccc([N+](=O)[O-])c2)o1,-23%,?,15µM*,-7%,-14%,?
Cc1ccc(Cl)cc1N1CCN(C(=O)c2cc(S(=O)(=O)N3CCCCC3)cn2C)CC1,0%,21µM*,13µM*,?,-9%,i
CCc1nc2ccc(C(=O)N3CCN(C(=O)c4ccco4)CC3)cn2c1N(C)Cc1cccs1,-6%,?,?,1%,-8%,i
CCOc1ccc(NC(=O)COC(=O)c2ccc(S(=O)(=O)N3CCOCC3)cc2)cc1,.,8%,-2%,-1%,1%,i
COc1cccc(NC(=O)c2sc(NC(=O)c3ccncc3)nc2C)c1,.,-21%,-14%,-26%,-23%,i
COCCn1c(C)cc(C(=O)CSc2ncn[nH]2)c1C,26%,-2%,2%,-9%,0%,i
